Data published in PubChem BioAssay (NCI).
About 79,000 compounds went through this panel and 15% of them were active in at least one assay; those are over-represented in the sample as a whole. The source made the active and inactive calls. No stated cut-off is given here; in the data, active means growth inhibition above about 70%; inactive means the rest.

Key:
[1] = NCI Yeast Anticancer Drug Screen. Data for the wt1 strain (AID 149);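 further: 0% = growth of vehicle-treated wt1 cultures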; details: S. cerevisiae wt1 strain (SPY 50644) growth inhibition, hits give high values
Summary of the method: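 Growth inhibition read against vehicle controls after compound exposure of the wt1 yeast strain.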

[2] = NCI Yeast Anticancer Drug Screen. Data for the rad50EPP+ strain (AID 151);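 further: 0% = growth of vehicle-treated control cultures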; details: S. cerevisiae rad50 mutant strain, hits give high values
Summary of the method: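 In this screen, rad50EPP+ yeast were exposed to compounds. Growth inhibition was scored against vehicle-treated controls.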

[3] = NCI Yeast Anticancer Drug Screen. Data for the mgt1 strain (AID 153); details: S. cerevisiae mgt1 mutant growth inhibition, hits give high values
Summary of the method: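 mgt1 strain exposed; growth vs vehicle control recorded as inhibition.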

[4] = NCI Yeast Anticancer Drug Screen. Data for the rad50 strain (AID 155);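 further: 0% = growth of vehicle-only cultures of the same strain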; details: S. cerevisiae rad50 strain growth inhibition, hits give high values
Summary of the method: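 Readout: growth inhibition relative to vehicle-treated cultures. Compound exposure was carried out in a genetically defined yeast strain deficient in DNA damage repair.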

[5] = NCI Yeast Anticancer Drug Screen. Data for the mec2-1 strain (AID 157); details: S. cerevisiae mec2-1 strain, hits give high values
Summary of the method: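 Vehicle-treated cultures served as reference for growth inhibition of compound-exposed mec2-1 yeast.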

[6] = NCI Yeast Anticancer Drug Screen. Data for the rad14 strain (AID 159);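 further: 0% = growth of vehicle-treated control cultures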; details: S. cerevisiae rad14 strain growth inhibition, hits give high values
Summary of the method: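 Growth inhibition vs vehicle controls; genetically altered yeast strain (DNA damage repair defect) treated with test compounds.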

[7] = NCI Yeast Anticancer Drug Screen. Data for the sgs1 mgt1 strain (AID 161);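 further: 0% = growth of cultures given vehicle only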; details: S. cerevisiae sgs1 mgt1 strain, hits give high values
Summary of the method: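 Read-out: growth inhibition vs vehicle controls. Cells: mutant yeast strain deficient in DNA damage repair.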

[8] = NCI Yeast Anticancer Drug Screen. Data for the CLN2oe strain (AID 163);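 further: 0% = growth of vehicle-only control cultures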; details: S. cerevisiae CLN2oe strain, hits give high values
Summary of the method: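 Inhibition relative to vehicle-treated yeast is reported. Cells: strain with genetic alteration in cell-cycle control, grown with compound.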

[9] = NCI Yeast Anticancer Drug Screen. Data for the cln2 rad14 strain (AID 165);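 further: 0% = growth equal to vehicle treated cultures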; details: S. cerevisiae cln2 rad14 strain, hits give high values
Summary of the method: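 Each compound was tested on cln2 rad14 yeast. Inhibition of growth was calculated against vehicle-exposed controls.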

[10] = NCI Yeast Anticancer Drug Screen. Data for the bub3 strain (AID 167); details: S. cerevisiae bub3 mutant strain, hits give high values
Summary of the method: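 Readout: yeast growth inhibition, expressed relative to vehicle-only wells. The test organism is a mutant strain from a panel with lesions in DNA repair or checkpoint genes.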

[11] = NCI Yeast Anticancer Drug Screen. Data for the wt2 strain (AID 169);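 further: 0% = growth of vehicle-treated yeast cultures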; details: S. cerevisiae wt2 strain growth inhibition, hits give high values
Summary of the method: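 Inhibition of yeast growth was determined after compound treatment, normalised to controls receiving only vehicle.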

[12] = NCI Yeast Anticancer Drug Screen. Data for the mlh1 strain (AID 171);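 further: 0% = growth of vehicle-treated control cultures of the same strain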; details: S. cerevisiae mlh1 strain growth inhibition, hits give high values
Summary of the method: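 Vehicle-normalised growth inhibition of a repair- or checkpoint-altered yeast strain following compound treatment.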

[13] = NCI Yeast Anticancer Drug Screen. Data for the sgs1 strain (AID 173);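 further: 0% = growth of vehicle-only control cultures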; details: S. cerevisiae sgs1 mutant, hits give high values
Summary of the method: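 Screen format: yeast with repair or checkpoint alterations, compound exposure, growth read relative to vehicle.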

[14] = NCI Yeast Anticancer Drug Screen. Data for the mlh1 rad18 strain (AID 175); details: S. cerevisiae mlh1 rad18 strain growth inhibition, hits give high values
Summary of the method: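 Vehicle-treated cultures served as the reference for growth inhibition in a yeast strain carrying DNA damage repair alterations exposed to each compound.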

[15] = NCI Yeast Anticancer Drug Screen. Data for the rad18 strain (AID 177); details: S. cerevisiae rad18 mutant growth inhibition, hits give high values
Summary of the method: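 Test articles were incubated with altered yeast defective in DNA damage repair. Results are given as inhibition of growth versus vehicle.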

[16] = at 5.0 µM (retest, dose inferred, filed as 0.5)
[17] = at 50.0 µM (retest, dose inferred, filed as 5.0)

Measured: growth inhibition

CC(O)CN1C(=O)c2cccc3cc([N+](=O)[O-])cc(c23)C1=O (stereo unspecified)
active: [4]; at 11.0 µM 75% | [4]; at 33.0 µM 88% | [4]; [17] 78% | [4]; at 100.0 µM 91% | [14]; [17] 73% | [14]; at 50.0 µM 83.3% | [15]; at 100.0 µM 88%
inactive: [1]; at 1.2 µM -7% | [1]; at 3.7 µM 5% | [1]; at 11.0 µM 1% | [1]; at 33.0 µM -3% | [1]; at 100.0 µM 0% | [2]; at 1.2 µM 10% | [2]; at 3.7 µM 8% | [2]; at 11.0 µM 18% | [2]; at 33.0 µM 55% | [2]; at 100.0 µM 60% | [3]; at 1.2 µM -23% | [3]; at 3.7 µM 4% | [3]; at 11.0 µM 6% | [3]; at 33.0 µM 15% | [3]; at 100.0 µM 23% | [4]; at 1.2 µM -2% | [4]; at 3.7 µM 27% | [4]; [16] 56% | [4]; at 50.0 µM 50.9% | [5]; at 1.2 µM -17% | [5]; at 3.7 µM -11% | [5]; [16] -16% | [5]; at 11.0 µM 2% | [5]; at 33.0 µM 34% | [5]; [17] 65% | [5]; at 50.0 µM 67.4% | [5]; at 100.0 µM 42% | [6]; at 1.2 µM 2% | [6]; at 3.7 µM 12% | [6]; at 11.0 µM 14% | [6]; at 33.0 µM 19% | [6]; at 100.0 µM 21% | [7]; [16] -13% | [7]; [17] 15% | [7]; at 50.0 µM 58% | [8]; at 1.2 µM 20% | [8]; at 3.7 µM 0% | [8]; at 11.0 µM -2% | [8]; at 33.0 µM -5% | [8]; at 100.0 µM -5% | [9]; [16] 5% | [9]; [17] 33% | [9]; at 50.0 µM 13.4% | [10]; at 1.2 µM -8% | [10]; at 3.7 µM -6% | [10]; [16] 8% | [10]; at 11.0 µM -11% | [10]; at 33.0 µM -21% | [10]; [17] 32% | [10]; at 50.0 µM 39.4% | [10]; at 100.0 µM -30% | [11]; at 1.2 µM -27% | [11]; at 3.7 µM -18% | [11]; at 11.0 µM -13% | [11]; at 33.0 µM -12% | [11]; at 100.0 µM 2% | [12]; at 1.2 µM 5% | [12]; at 3.7 µM 4% | [12]; at 11.0 µM 14% | [12]; at 33.0 µM 50% | [12]; at 100.0 µM 47% | [13]; at 1.2 µM -6% | [13]; at 3.7 µM -15% | [13]; at 11.0 µM 6% | [13]; at 33.0 µM 15% | [13]; at 100.0 µM 30% | [14]; [16] 25% | [15]; at 1.2 µM -11% | [15]; at 3.7 µM 2% | [15]; at 11.0 µM 9% | [15]; at 33.0 µM 67%

C[n+]1c(-c2ccc(NC(=O)c3ccc(C(=O)Nc4ccc(-c5cn6ccccc6[n+]5C)cc4)cc3)cc2)cn2ccccc21
inactive: [1]; at 1.2 µM 5% | [1]; at 3.7 µM 3% | [1]; at 11.0 µM 13% | [2]; at 1.2 µM -23% | [2]; at 3.7 µM -6% | [2]; at 11.0 µM 36% | [3]; at 1.2 µM 3% | [3]; at 3.7 µM 2% | [3]; at 11.0 µM 20% | [4]; at 1.2 µM 3% | [4]; at 3.7 µM 4% | [4]; [16] 16% | [4]; at 11.0 µM 17% | [5]; at 1.2 µM 4% | [5]; at 3.7 µM 9% | [5]; [16] 5% | [5]; at 11.0 µM 30% | [5]; at 50.0 µM 56.5% | [6]; at 1.2 µM -2% | [6]; at 3.7 µM -2% | [6]; at 11.0 µM 13% | [7]; [16] 15% | [7]; at 50.0 µM 64.5% | [8]; at 1.2 µM -1% | [8]; at 3.7 µM -4% | [8]; at 11.0 µM 18% | [8]; at 33.0 µM 66% | [9]; [16] 32% | [9]; at 50.0 µM 51.5% | [10]; at 1.2 µM -3% | [10]; at 3.7 µM 9% | [10]; [16] 37% | [10]; at 11.0 µM 30% | [10]; at 50.0 µM 57.6% | [11]; at 1.2 µM 4% | [11]; at 3.7 µM 2% | [11]; at 11.0 µM 18% | [13]; at 1.2 µM -2% | [13]; at 3.7 µM 1% | [13]; at 11.0 µM 29% | [14]; [16] 52%
active: [1]; at 33.0 µM 70% | [1]; at 100.0 µM 92% | [2]; at 33.0 µM 77% | [2]; at 100.0 µM 88% | [3]; at 33.0 µM 85% | [3]; at 100.0 µM 92% | [4]; at 33.0 µM 76% | [4]; [17] 98% | [4]; at 50.0 µM 74.8% | [4]; at 100.0 µM 91% | [5]; at 33.0 µM 82% | [5]; [17] 98% | [5]; at 100.0 µM 96% | [6]; at 33.0 µM 84% | [6]; at 100.0 µM 96% | [7]; [17] 97% | [8]; at 100.0 µM 89% | [9]; [17] 96% | [10]; at 33.0 µM 83% | [10]; [17] 97% | [10]; at 100.0 µM 93% | [11]; at 33.0 µM 84% | [11]; at 100.0 µM 94% | [13]; at 33.0 µM 83% | [13]; at 100.0 µM 93% | [14]; [17] 98% | [14]; at 50.0 µM 75.5%
